In PubChem BioAssay (NCI) one finds growth data, which are given here for 13 compounds.

This is part of a sample that, as a whole, favours compounds with a hit. Of some 83,000 tested, about 20% had one in any assay.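 Note: values are percent growth. 100 is the growth of untreated cells, values between 100 and 0 indicate rising inhibition; between -100 and 0 indicates cell death.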 Unmarked numbers belong to inactive results. Activity calls are given as the source filed them. How the source made its calls: active means growth percent below 10; inactive means the rest.

Assay in all cases: NCI-60 one-dose screen, 48 h (100 = growth as untreated, 0 = no growth, -100 = all killed)
The test system of one assay is SR leukemia. The conditions noted are these: 10 µM unless noted.
The next assay relates to RPMI-8226 leukemia. The conditions noted are these: 10 µM unless noted.
The test system of a further assay is OVCAR-8 ovarian. The conditions noted are these: 10 µM unless noted.
The next assay concerns OVCAR-5 ovarian. The conditions noted are these: 10 µM unless noted.
In the next assay the test system is OVCAR-4 ovarian. The conditions noted are these: 10 µM unless noted.
For a further assay, the system named is SK-OV-3 ovarian. The conditions noted are these: 10 µM unless noted.
Another assay deals with IGROV1 ovarian. The conditions noted are these: 10 µM unless noted.
A further assay has as its system OVCAR-3 ovarian. The conditions noted are these: 10 µM unless noted.
The subject of a further assay is HS 578T breast. The conditions noted are these: 10 µM.
The subject of a further assay is NCI/ADR-RES ovarian. The conditions noted are these: 10 µM unless noted.

In the case of `C=CC[n+]1c(/C=C/C=C2\N(C)c3ccccc3C2(C)C)sc2ccc(OC)cc21`, the growth is 11.7% in the assay on SR leukemia; 1.33% (active) in the assay with RPMI-8226 leukemia; 12.2% with OVCAR-8 ovarian; 22.4% in the assay with OVCAR-5 ovarian; 25.1% in the assay with OVCAR-4 ovarian; -13.8% (active) in the assay with SK-OV-3 ovarian. Also, the growth was 40.9% with IGROV1 ovarian, 13.3% with OVCAR-3 ovarian, 53.6% with HS 578T breast and 71.7% in the assay with NCI/ADR-RES ovarian.

`COc1ccc(C2CC(=O)c3c(O)c(OC)c(OC)c(OC)c3O2)cc1O` (stereo not given): the growth was 22.7% in the assay on SR leukemia; 34.3% with RPMI-8226 leukemia; 26.8% in the assay with OVCAR-8 ovarian; 81.1% in the assay with OVCAR-5 ovarian; 47.9% in the assay on OVCAR-4 ovarian; 40% with SK-OV-3 ovarian. In addition, the growth in the assay on IGROV1 ovarian is 48.2%; in the assay on OVCAR-3 ovarian, -5.96% (active); in the assay with HS 578T breast it was 14.8%; in the assay with NCI/ADR-RES ovarian it was 3.97% (active).

Turning to `CCOC(=O)C1=C(C)N=C2Sc3cccc(OC)c3N2[C@H]1c1ccccn1`, the growth with SR leukemia was 96.9%; in the assay with RPMI-8226 leukemia, 106%; in the assay on OVCAR-8 ovarian it was 97%; with OVCAR-5 ovarian it was 110%; in the assay with OVCAR-4 ovarian it was 96.3%; in the assay with SK-OV-3 ovarian, 99.5%. The growth in the assay on IGROV1 ovarian is 101%; with OVCAR-3 ovarian, 107%; in the assay on HS 578T breast, 91.9%; in the assay on NCI/ADR-RES ovarian, 96.4%.

Turning to `COc1ccc(-c2nc(N)ncc2Oc2ccccc2OC)c(O)c1`, the growth is 27.9% with SR leukemia; 25.7% with RPMI-8226 leukemia; 35.6% in the assay with OVCAR-8 ovarian; 60.2% in the assay with OVCAR-5 ovarian; 75.7% in the assay with OVCAR-4 ovarian; 24.8% in the assay on SK-OV-3 ovarian. Moreover, the growth with IGROV1 ovarian is 48.7%; in the assay on OVCAR-3 ovarian, -4.77% (active); in the assay on HS 578T breast, 36.2%; in the assay on NCI/ADR-RES ovarian, 17.9%.

As to `CCc1nc2cc(/C=C/C(=O)NO)ccc2c(=O)n1CCc1ccc(OC)cc1`, the growth with SR leukemia was 14.3%; in the assay on RPMI-8226 leukemia it was 10.3%; with OVCAR-8 ovarian, 15.3%; with OVCAR-5 ovarian, 24.2%; in the assay on OVCAR-4 ovarian, 39.1%; in the assay on SK-OV-3 ovarian, 6.67% (active). The growth in the assay on IGROV1 ovarian was 40.9%; with OVCAR-3 ovarian, -1.22% (active); in the assay on HS 578T breast it was 41.8%; in the assay on NCI/ADR-RES ovarian it was 9.39% (active).

In the case of `CC(CCCC(=O)O)c1ccoc1` (stereo not given), the growth in the assay with SR leukemia was 102%; in the assay on RPMI-8226 leukemia, 104%; in the assay with OVCAR-8 ovarian, 109%; in the assay on OVCAR-5 ovarian, 105%; with OVCAR-4 ovarian, 99.7%; in the assay with SK-OV-3 ovarian, 95.1%. Besides, the growth in the assay with IGROV1 ovarian is 102%; with OVCAR-3 ovarian, 105%; in the assay on HS 578T breast, 112%; in the assay with NCI/ADR-RES ovarian, 104%.

In the case of `CCCCCCCC(=O)SCC/C=C/[C@@H]1CC(=O)NCc2nc(co2)C2=N[C@@](C)(CS2)C(=O)N[C@@H](C(C)C)C(=O)O1`, the growth in the assay on SR leukemia is 10.7%; with RPMI-8226 leukemia it was 3.09% (active); with OVCAR-8 ovarian it was 0.95% (active); in the assay on OVCAR-5 ovarian, -5.93% (active); with OVCAR-4 ovarian it was 12.2%; with SK-OV-3 ovarian, -12.7% (active). Further, the growth in the assay on IGROV1 ovarian is -23.2% (active); in the assay on OVCAR-3 ovarian, -45.6% (active); with HS 578T breast it was 4.63% (active); with NCI/ADR-RES ovarian, 5.57% (active).

Take `COc1ccc2c(CCCC(c3ccccc3)c3ccccc3)c3[n+](cc2c1OC)CCc1cc2c(cc1-3)OCO2`: the growth with SR leukemia is -35% (active); with RPMI-8226 leukemia it was -38.8% (active); in the assay with OVCAR-8 ovarian, -47.6% (active); in the assay with OVCAR-5 ovarian it was 31.8%; in the assay with OVCAR-4 ovarian, -81.3% (active); with SK-OV-3 ovarian it was -13.4% (active). The growth in the assay on IGROV1 ovarian was 5.13% (active); in the assay with OVCAR-3 ovarian, -74.6% (active); with HS 578T breast, -16.8% (active); with NCI/ADR-RES ovarian it was 71.7%.

As for `C=CCCCC(=O)CCC(=O)OCC1O[C@@H](O[C@@H]2C(O)[C@@H](OC(C)=O)C(C)O[C@H]2O[C@H](CC=C)CCCCC)C(O)[C@@H](OC(=O)/C(C)=C/C)[C@@H]1OC(=O)/C=C/c1ccccc1` (stereo not given in full), the growth in the assay on SR leukemia is -12.4% (active); with RPMI-8226 leukemia, -1.27% (active); in the assay on OVCAR-8 ovarian, 42.1%; in the assay on OVCAR-5 ovarian, 53.5%; with OVCAR-4 ovarian, 42.4%; in the assay on SK-OV-3 ovarian, 40.6%. Moreover, the growth was 35.1% in the assay on IGROV1 ovarian, 26% in the assay with OVCAR-3 ovarian, 35.9% with HS 578T breast and 49.2% with NCI/ADR-RES ovarian.

Take `Cc1cccc(NC(=O)[C@@H]2c3ccccc3C(=O)N(c3ccc(Cl)cc3)[C@H]2c2ccc(Cl)cc2)n1`: the growth in the assay on SR leukemia was 34.5%; in the assay on RPMI-8226 leukemia, 24.5%; with OVCAR-8 ovarian, 51.2%; with OVCAR-5 ovarian, 78.7%; in the assay with OVCAR-4 ovarian, 45.1%; with SK-OV-3 ovarian, 55.1%. Further, the growth in the assay on IGROV1 ovarian is 73.5%; with OVCAR-3 ovarian, 61.8%; with HS 578T breast, 72.4%; with NCI/ADR-RES ovarian, 47.8%.

On to `Cc1cc2c(-c3nc4ccccn4c3NC34CC5CC(CC(C5)C3)C4)c(O)c(O)cc2c(O)c1-c1c(C)cc2c(-c3nc4ccccn4c3NC34CC5CC(CC(C5)C3)C4)c(O)c(O)cc2c1O`, for which the growth with SR leukemia is 13.1%; with RPMI-8226 leukemia, 24.4%; in the assay with OVCAR-8 ovarian it was 12.3%; in the assay with OVCAR-5 ovarian, 29.3%; in the assay on OVCAR-4 ovarian it was 21.4%; with SK-OV-3 ovarian it was -11.1% (active). The growth in the assay on IGROV1 ovarian is 21.3%; in the assay on OVCAR-3 ovarian, 27.6%; in the assay on HS 578T breast it was 21.8%; with NCI/ADR-RES ovarian, 9.01% (active).

As for `CCNC(=O)Nc1nc2ccc(Oc3ccnc(C(=O)NC)c3)cc2s1`, the growth in the assay on SR leukemia was 30.4%; in the assay with RPMI-8226 leukemia, 85%; with OVCAR-8 ovarian it was 91.6%; with OVCAR-5 ovarian, 92.9%; with OVCAR-4 ovarian it was 83%; in the assay with SK-OV-3 ovarian it was 88.1%. Also, the growth in the assay with IGROV1 ovarian is 90%; in the assay with OVCAR-3 ovarian it was 83.1%; with HS 578T breast, 87.3%; with NCI/ADR-RES ovarian it was 73.3%.

Regarding `Nc1ccc(S(=O)(=O)O)c2cc(S(=O)(=O)O)cc(O)c12`, the growth with SR leukemia was 105%; with RPMI-8226 leukemia, 102%; with OVCAR-8 ovarian it was 105%; with OVCAR-5 ovarian it was 102%; in the assay with OVCAR-4 ovarian, 109%; with SK-OV-3 ovarian, 101%. Further, the growth with IGROV1 ovarian was 107%; with OVCAR-3 ovarian, 113%; in the assay on HS 578T breast, 103%; in the assay on NCI/ADR-RES ovarian, 105%.
